High-throughput results (PubChem)
D1 PAM: human D1 dopamine receptor positive modulation; AID 504651; HEK293 TREx D1 cells, calcium flux, dopamine EC20 potentiation; potentiation, % at 10 µM; P21728; 0.036% of 360,000 active; in the data active means potentiation above about 30%; further: 0% is about no effect
TRPV1 PAM: potentiators of human vanilloid receptor 1 (TRPV1) | potentiation, % at 8.33 µM | 0.02% of 320,000 active | Q8NER1 | TRPV1-expressing cells, Fluo-8 calcium influx, capsaicin EC20 potentiation | AID 540277; in the data active means potentiation above about 80%; inconclusive means between about 30% and that limit; further: 0% is about no effect
Target sequence (Q8NER1 whole entry, looked up): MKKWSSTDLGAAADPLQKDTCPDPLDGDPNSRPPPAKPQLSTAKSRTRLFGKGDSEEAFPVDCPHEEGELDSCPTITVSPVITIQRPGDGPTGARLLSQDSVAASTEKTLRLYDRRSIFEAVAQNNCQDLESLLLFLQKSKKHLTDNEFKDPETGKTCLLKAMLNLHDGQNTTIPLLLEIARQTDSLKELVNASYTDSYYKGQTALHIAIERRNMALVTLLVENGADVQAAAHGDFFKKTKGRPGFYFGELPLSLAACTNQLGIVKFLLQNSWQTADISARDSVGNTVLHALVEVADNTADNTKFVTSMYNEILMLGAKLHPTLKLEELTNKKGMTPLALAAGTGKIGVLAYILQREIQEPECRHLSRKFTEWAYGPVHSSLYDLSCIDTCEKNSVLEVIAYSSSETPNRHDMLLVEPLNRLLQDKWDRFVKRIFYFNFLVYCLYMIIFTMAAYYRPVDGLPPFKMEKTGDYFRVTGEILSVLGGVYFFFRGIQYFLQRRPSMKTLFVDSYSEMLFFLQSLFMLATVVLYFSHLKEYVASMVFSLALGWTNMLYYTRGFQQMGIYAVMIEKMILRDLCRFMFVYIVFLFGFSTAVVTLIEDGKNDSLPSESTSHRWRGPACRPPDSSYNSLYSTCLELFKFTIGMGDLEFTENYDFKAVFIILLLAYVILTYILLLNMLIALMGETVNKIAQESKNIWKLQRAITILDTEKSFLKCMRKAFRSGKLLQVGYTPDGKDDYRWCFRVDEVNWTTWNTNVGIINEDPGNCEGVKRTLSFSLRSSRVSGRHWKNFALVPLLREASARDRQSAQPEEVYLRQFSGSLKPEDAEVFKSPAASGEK
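TRPV1-expressing cells were cultured overnight at 35.5C and loaded with Fluo-8 calcium dye for 40 to 90 min at room temperature. After a 10 s baseline, compound was added and calcium influx was read kinetically for 3 min (ex 480/em 520 nm).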
TRPV1 ag: activates the human vanilloid receptor TRPV1. 0.19% of 320,000 active. activation, % at 8.33 µM. AID 540275. TRPV1-expressing cells, Fluo-8 calcium influx, agonist mode. Q8NER1; in the data active means activation above about 80%; inconclusive means between about 30% and that limit; further: 0% is about no effect
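TRPV1-expressing cells were cultured overnight at 35.5C and loaded with Fluo-8 calcium dye for 40 to 90 min at room temperature. After a 10 s baseline, compound was added and calcium influx was read kinetically for 3 min (ex 480/em 520 nm).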
D1 ag: human D1 receptor agonism; P21728; HEK293 T-REx D1 cells, calcium flux, agonist mode; activation, % at 2 µM; 1% of 360,000 active; in the data active means activation above about 30%; further: 0% is about no effect
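Inducible HEK293 T-REx D1 cells, force-coupled to calcium signalling, were plated at 4000 cells/well with tetracycline and held overnight at 30 C. After no-wash calcium dye loading, compound-evoked calcium rise over 180 s flagged agonists.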
D1 antag: blocks dopamine activation of the human D1 receptor; P21728; HEK293 TREx D1 cells, calcium flux, dopamine EC80; active compounds read low; activity change, negative = inhibition, % at 10 µM; 3.2% of 360,000 active; in the data active means activity change below about -30%; further: on the % scale 0 is the no-effect control and ±100 the full control effect
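Cells carrying a force-coupled, tetracycline-inducible human D1 receptor report calcium flux. Each well gets a 10 s baseline, compound with 180 s monitoring, then an EC80 dopamine stimulus with a second 180 s kinetic read.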
* marks the source's active call; other numbers are inactive results; ? = inconclusive; nt = not tested or not shown. This is a sample that favours compounds with a hit; in the whole collection about 4.2% have one here.

SMILES	D1 PAM	TRPV1 PAM	TRPV1 ag	D1 ag	D1 antag
CCOc1cc(C(=O)Nc2ccccc2N2CCN(S(C)(=O)=O)CC2)cc(OCC)c1OCC	-4	-6	5	1	-64*
COc1ccc(OC)c(C2CC(=O)Oc3c2c(=O)n(C)c2ccccc32)c1 (stereo unspecified)	-3	nt	nt	0	-5
CCN(c1ccccc1)S(=O)(=O)c1ccc(OC)c(NC(=O)CNCCc2ccccc2)c1	-13	17	0	22	-33*
COc1cccc(NC(=O)Nc2ccccc2SC)c1	0	1	2	2	-13
Cc1ccc2c(c1)C1CN(C)CCC1N2Sc1ccccc1[N+](=O)[O-] (stereo unspecified)	-8	-16	-1	20	-95*
CC(C)(C)NC(=O)Cn1cc(S(=O)(=O)Cc2ccc(F)cc2)c2ccccc21	-1	nt	nt	2	6
CCS(=O)(=O)Nc1cccc(C2=NN(C(C)=O)C(c3cccs3)C2)c1 (stereo unspecified)	-3	1	2	3	-47*
COc1ccccc1-c1cc2nc(C)c(CCC(=O)NCc3ccco3)c(C)n2n1	-10	-11	16	2	4
Cc1ccc(C(C)C)c(OCc2nn(CC(=O)c3ccc(OC(F)F)cc3)c3[n+]2CCCCC3)c1	-6	?	12	91*	-12
Cc1ccc([N+](=O)[O-])cc1/C=N/Nc1nnnn1-c1ccccc1	-6	5	0	0	-59*
O=C1CCCC(NCCCCCCNC2=C([N+](=O)[O-])C(=O)CCC2)=C1[N+](=O)[O-]	-5	-3	-3	0	-92*
Cc1cc(C)c(C#N)c(SCc2nnc(-c3ccccc3[N+](=O)[O-])o2)n1	4	9	2	38*	-4
COc1ccc(S(=O)(=O)N2CCCCC2)cc1NC(=O)CCCNC(=O)c1ccc(Cl)cc1	3	-2	9	1	-8
O=C(CCC1CCCN(C(=O)c2ccc3c(c2)OCO3)C1)NCc1ccc(F)c(F)c1 (stereo unspecified)	-4	-11	3	1	-30*
CC1(C)O[C@H]2[C@@H](O1)[C@@H](C(=O)Nc1cc(F)ccc1F)O[C@@H]1OC(C)(C)O[C@@H]12	-2	nt	nt	-1	8
Cc1nn2c(N3CCCC3)c3c(nc2c1-c1ccccc1)CCC3	-1	0	10	0	0
Cc1ccc(-n2ncc3c2CC(C)(C)CC3NC(=O)c2ccccn2)cc1 (stereo unspecified)	-3	-18	?	1	-76*
CCOC(=O)C1CCCN(C2=NC(=O)/C(=C/c3ccc(OC)cc3)S2)C1 (stereo unspecified)	2	-4	7	0	0
COc1ccc(C(=O)Nc2cccc(C(=O)O)c2)cc1S(=O)(=O)N1CCCC1	0	1	-2	-1	8
CC(=O)Nc1ccc(C(=O)Nc2ccc(S(=O)(=O)N3CCOCC3)cc2)cc1	-8	21	1	2	-2
CN(CCc1ccccc1)C1CCCN(S(=O)(=O)c2cccc(F)c2)C1 (stereo unspecified)	-11	1	2	-3	-9
Cc1cnc(C(=O)Nc2ccc(C(C)C)cc2)cn1	-10	-5	?	-1	-31*
CC(C)(C)c1ccc(C(=O)NNC(=O)C2CCCCC2)cc1	-5	-17	90*	5	-1
CC(=O)Nc1cccc(Nc2nc(-c3ccccc3F)nc3ccccc23)c1	6	-15	96*	-3	-1
COC(=O)c1ccccc1NC(=O)c1ccc(-c2nc(COc3ccccc3)c(C)o2)cc1	1	nt	nt	0	0
Cn1c(CN2CCCCC2)nc2cc(NS(=O)(=O)c3ccc(Cl)cc3)ccc21	-8	-10	3	52*	-17
O=C(Nc1cc(C(F)(F)F)ccc1Cl)c1cnn(-c2ccccc2)c1-n1cccc1	1	nt	nt	9	3
Cc1cc(C)n(C(=O)CCCC(=O)n2nc(C)cc2C)n1	-10	-5	2	2	-32*
COc1ccc(Nc2nc(N3CCCCC3)c3ccccc3n2)cc1	-16	-21	22	8	-49*
CCc1ccccc1N(C)C(=O)c1cn(-c2cccc(OC)c2)c(=O)c2ccccc12	-3	nt	nt	2	1
